Only some compounds are listed: those with a hit (about 2.4% of all), similar ones and a draw of the others.
ANO1 block – TMEM16A chloride channel inhibitors, primary screen, cell-based, HTS | HEK293 TMEM16A/YFP iodide influx fluorescence, ionomycin | normalized B-score (activity score, 25-100; higher = stronger inhibition) at 10 µM | 310,000 tested, 1.2% active;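 active = ratio plate-corrected score three or more library SD toward inhibition, starting fluorescence score within five deviations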;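 also: score derived from kinetic fluorescence span divided by baseline fluorescence per well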
CHT block – inhibitors of human choline transporter CHT. High affinity choline transporter 1 (Homo sapiens), Q9GZV3. CHT-expressing cells, membrane potential dye, choline response; active compounds read low. B-score at 10 µM. 310,000 tested, 0.86% active;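 active = B-score over 3 SD under the library average, and starting fluorescence ratio not unusually high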;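 also: choline stimulus applied at its EC90 after an EC20 pre-addition; B-score computed on integrated fluorescence ratio after choline addition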
Target sequence (Q9GZV3 whole entry, looked up): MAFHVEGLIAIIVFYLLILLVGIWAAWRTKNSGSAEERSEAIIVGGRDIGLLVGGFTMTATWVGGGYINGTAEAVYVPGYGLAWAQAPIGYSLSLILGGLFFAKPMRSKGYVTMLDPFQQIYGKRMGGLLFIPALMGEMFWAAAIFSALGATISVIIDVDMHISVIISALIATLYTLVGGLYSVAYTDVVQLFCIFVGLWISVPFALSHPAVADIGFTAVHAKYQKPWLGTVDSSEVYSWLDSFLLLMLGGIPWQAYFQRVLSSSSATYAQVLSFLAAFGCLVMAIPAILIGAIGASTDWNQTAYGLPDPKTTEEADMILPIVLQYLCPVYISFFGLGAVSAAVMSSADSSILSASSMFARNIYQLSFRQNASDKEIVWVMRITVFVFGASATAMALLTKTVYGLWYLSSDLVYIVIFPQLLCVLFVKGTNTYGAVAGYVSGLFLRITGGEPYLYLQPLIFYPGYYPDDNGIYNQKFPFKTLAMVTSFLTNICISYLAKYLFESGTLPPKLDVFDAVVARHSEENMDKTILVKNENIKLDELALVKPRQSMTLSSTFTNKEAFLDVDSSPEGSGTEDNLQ
CHT PAM – CHT positive allosteric modulators, primary screen, cell-based, membrane potential dye, choline EC20; CHT-expressing cells; active compounds read high; LV-AA mutant CHT in HEK293 cells; B-score at 10 µM; 310,000 tested, 0.49% active;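 active = initial fluorescence not abnormally high and integrated response B-score, plate-corrected, over 3 SD above library mean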
TMEM16A act – TMEM16A chloride channel activators or potentiators, primary screen, cell-based, HTS. Anoctamin-1 (Mus musculus), Q8BHY3. HEK293 TMEM16A/YFP-H148Q/I152L, iodide quench fluorescence; active compounds read low. B-score at 10 µM. 340,000 tested, 0.3% active. AID 623877, 2012;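 active = fluorescence-ratio B-score plate-corrected deviation score at least 3 library SD below zero, with starting fluorescence score within 5 deviations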;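 also: channel opened by trigger with iodide after compound preincubation; score built on the fluorescence ratio of max minus min over baseline; more negative score means more quench and so TMEM16A activation or potentiation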
TMEM16A reconf – TMEM16A chloride channel inhibitors, confirmation, cell-based, re-confirmation; shares compounds with ANO1 block; inhibition, % at 10 µM; AID 652189, 2013; 2,300 tested, 39% active; HEK293 TMEM16A/YFP-H148Q, iodide quench fluorescence; ionomycin added to raise cell calcium;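 active = mean duplicate percent inhibition, scaled so buffer wells are 0 and the reference blocker 100, over three buffer SD above buffer mean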
HEK293 Ca mobil – calcium mobilization in TMEM16A/YFP HEK293 cells, confirmation, counter-screen for TMEM16A inhibitor project. calcium response (% of ionomycin), % at 10 µM. Fluo4 calcium mobilization. shares compounds with ANO1 block. 2,300 tested, 2% active;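 active = duplicate-averaged calcium signal over 20% of the ionomycin maximum, relative to buffer baseline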;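 also: each well's signal is peak minus trough fluorescence divided by its pre-addition baseline; 0% = buffer wells and 100% = ionomycin wells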
YFP-HEK293 quench – iodide YFP quench changes in parental YFP-HEK293, counter-screen for TMEM16A inhibitor project, cell-based. shares compounds with ANO1 block. ionomycin. YFP ratio F(max-min)/F0 at 10 µM. 2,300 tested, under 10 active. AID 652233, 2013;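 active = yellow fluorescent protein signal ratio exceeding the buffer control mean by over 5 SD of those controls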;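 also: ratio is mean of duplicate wells from kinetic YFP trace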
ClC-1 rat inh – ClC-1 chloride channel inhibition, selectivity assay for TMEM16A inhibitor project, cell-based, voltage-dependent ClC-1 | CHO ClC-1-YFP, iodide influx fluorescence quench; iodide control reads 0, buffer control 100 | AID 652236, 2013 | 2,300 tested, under 10 active | ratio percent, % at 10 µM | shares compounds with ANO1 block;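 active = duplicate-mean ratio percent above the mean of iodide-only control wells, which defines zero, plus 5 of their SD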;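 also: higher percent means stronger block of ClC-1 iodide influx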
* hit, by the source's call; i = inactive; nt = no result shown.

SMILES	ANO1 block	CHT block	CHT PAM	TMEM16A act	TMEM16A reconf	HEK293 Ca mobil	YFP-HEK293 quench	ClC-1 rat inh
COc1ccc(S(=O)(=O)n2nc(-c3cc(OC)c(OC)c(OC)c3)cc2N)cc1OC	i	i	i	i	nt	nt	nt	nt
Cc1cccc(N2CCN(C(=O)Cc3ccc(Br)cc3)CC2)c1C	100*	i	i	i	i	i	-0.997	-12.0
O=C(Nc1ccc2c(c1)C(=O)OC2)c1ccccc1Cl	i	i	i	i	nt	nt	nt	nt
Cc1ccc(NC(=O)CC2=NC(=O)C(CC(=O)Nc3ccccc3F)S2)cc1 (stereo unspecified)	i	i	i	i	i	i	-1.05	1.0
c1ccc(-c2ccc(-c3nc(-c4ccccn4)no3)cc2)cc1	25*	i	i	i	i	i	-1.06	-0.5
CCOC(=O)C1CCN(C(=O)c2ccc(OCC(=O)Nc3cccc(C(F)(F)F)c3)cc2)CC1	i	i	i	i	nt	nt	nt	nt
CC(=O)NNC(=O)CCn1nnc(-c2ccc(Cl)cc2)n1	i	i	i	i	nt	nt	nt	nt
Cc1cc(C(=O)NC2CCCc3c2cnn3-c2cccc(C)c2C)no1 (stereo unspecified)	25*	i	i	i	i	i	-0.792	-11.0
O=S(=O)(Nc1ccc(C(F)(F)F)cn1)c1ccccc1	i	i	i	i	nt	nt	nt	nt
COc1cccc(C(=O)C2CCCN(Cc3cn(CC(N)=O)c4ccccc34)C2)c1 (stereo unspecified)	i	i	i	i	nt	nt	nt	nt
CCN(C(=O)COC(=O)c1ccc(S(=O)(=O)N2CCCc3ccccc32)cc1)C1CCS(=O)(=O)C1 (stereo unspecified)	i	i	i	i	nt	nt	nt	nt
Cn1c(SCc2nc3ccccc3c(=O)[nH]2)nc2ccccc21	i	i	i	i	nt	nt	nt	nt
CC1CCCC(C)N1/N=C/c1cc(Br)cc(Br)c1O (stereo unspecified)	i	i	i	i	nt	nt	nt	nt
CC(C)(C)NC(=O)COC(=O)c1snc(C(=O)NC2CCCCC2)c1N	100*	i	i	i	i	i	-0.988	-20.5
CCC(C)NC(=O)C1CCC(CNS(=O)(=O)c2ccccc2)CC1 (stereo unspecified)	i	i	i	i	i	i	-0.863	0.5
c1ccc(Nc2nc(NCC3CCCO3)c3ccccc3n2)cc1 (stereo unspecified)	100*	i	i	i	i	i	-1.1	-14.5
O=C(Nc1ccccc1N1CCOCC1)c1ccccc1NS(=O)(=O)c1ccc(F)c(F)c1	100*	i	i	i	31.0%*	i	-1.04	-9.0
Cc1ccc(NC(=O)Nc2ccc(F)cc2)cc1Cl	i	i	i	i	nt	nt	nt	nt
O=Cc1c(N2CCN(CCO)CC2)nc2ccccn2c1=O	i	i	i	i	nt	nt	nt	nt
O=C(NCc1ccc(Cl)cc1)c1ccccc1Oc1ccccc1	100*	i	i	i	i	i	-0.968	-2.0
Cc1ccnc(NC(=O)COc2ccc3oc4c(c3c2)CCCC4)c1	100*	i	i	i	i	i	-1.11	-2.5
CCCn1c(CC)nc([N+](=O)[O-])c1Sc1ccc(F)cc1	25*	i	i	i	i	i	-0.946	-6.0
CC(=O)c1ccc(N2CCN(C(=S)Nc3ccccc3)CC2)cc1	100*	i	i	i	i	i	-0.99	-6.5
Cc1nc2cc(-c3ccsc3-n3c(C)ccc3C)[nH]n2c(=O)c1Cl	100*	i	i	i	20.5%*	i	-0.905	-14.0
CCc1ccc(CN2CCC(CO)(CC3CCCCO3)CC2)o1 (stereo unspecified)	i	i	i	i	nt	nt	nt	nt
SMILES	ANO1 block	CHT block	CHT PAM	TMEM16A act	TMEM16A reconf	HEK293 Ca mobil	YFP-HEK293 quench	ClC-1 rat inh
CCCn1nnc(NC(=O)COc2ccc(C3CCCCC3)cc2)n1	100*	i	i	i	44.0%*	i	-0.979	-9.0
Cc1ccc(NC(=O)CNc2cccc(C)c2C)c(C)c1	100*	i	i	i	i	i	-0.824	-10.0
O=c1c2ccccc2c(C=Nc2cccc(O)c2)c(O)n1-c1ccc2c(c1)OCO2	25*	i	i	i	i	i	-1.33	3.0
O=C(O)c1c(NC(=O)c2cccc3ccccc23)sc2c1CCC2	100*	i	i	i	24.0%*	i	-0.996	-14.0
COc1ccccc1C1=NOC(Cn2c(NCC3CCCO3)nc3c2c(=O)n(C)c(=O)n3C)C1 (stereo unspecified)	i	i	i	i	i	i	-1.04	-9.5
O=C(O)c1ccc2c(=O)n(-c3ccc(F)c(Cl)c3)c(=S)[nH]c2c1	i	i	i	i	nt	nt	nt	nt
COc1ccc(-c2c(-c3cc(OC)cc(OC)c3)n(C)c3ccc(-c4ccc(N(C)C)nc4)cc23)cc1	nt	nt	nt	i	nt	nt	nt	nt
CC(=O)c1ccc(NS(=O)(=O)c2cccc(C)c2)cc1	i	i	i	i	nt	nt	nt	nt
Cc1cc(C)cc(NC(=O)c2nnn(Cc3cc(C)ccc3C)c2N)c1	25*	i	i	-4.57*	41.5%*	i	-1.11	-5.0
COc1ccc(C(=O)NNC(=O)CSc2nnnn2-c2cc(OC)cc(OC)c2)cc1	i	i	i	i	nt	nt	nt	nt
OCCNc1nc(Nc2ccc(Br)cc2)nc2ccccc12	25*	i	i	nt	22.5%*	i	-1.38	-7.5
CCOC(=O)c1sc2ncnc(N3CCN(C(=O)OCC)CC3)c2c1C	i	i	i	i	nt	nt	nt	nt
C=CCOc1ccc(/C=C2\SC(=S)N(NS(=O)(=O)c3ccc(C)cc3)C2=O)cc1	100*	i	i	i	72.5%*	i	-0.987	-60.0
COC(=O)c1cccc(NC(=O)CSc2nnc(C)n2C)c1	i	i	i	i	nt	nt	nt	nt
CCCCNC(=O)c1onc(CSc2ccccc2)c1C(=O)O	i	i	i	i	nt	nt	nt	nt
